Tau fibril FP = qHTS for Inhibitors of Tau Fibril Formation, Fluorescence Polarization. actives 0.39% (n = 280,000). Potency, µM (doses to about 57.7 µM), for the others: at the top dose activity, negative = inhibition, usual class: inhibitors. K18 P301L tau heparin fibrillization, Alexa594 FP, 6 h. Microtubule-associated protein tau (Homo sapiens), P10636. AID 1468, 2008; note: nearly all actives have a fitted effect of over 55% in size
Target sequence (P10636 561-689 P618L limits assumed): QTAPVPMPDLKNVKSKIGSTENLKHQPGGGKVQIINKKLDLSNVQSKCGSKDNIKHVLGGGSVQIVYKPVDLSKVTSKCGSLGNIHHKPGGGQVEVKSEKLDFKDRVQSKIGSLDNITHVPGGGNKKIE
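Quantitative HTS format: compounds meet 15 uM recombinant K18 P301L tau and Alexa 594-tau tracer in 100 mM sodium acetate pH 7; 20 uM heparin triggers fibrillization at 37 C over 6 hr; FP gives the signal.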
NPSR antag = qHTS Assay for Antagonists of the Neuropeptide S Receptor: cAMP Signal Transduction; CHO-NPSR cells, cAMP TR-FRET, antagonist mode; Potency, µM (doses to about 38.3 µM), without a hit: at the highest dose activity change, negative = inhibition, actives largely listed as inhibitors; actives 1% (n = 220,000); AID 1461, 2008; note: nearly all actives have a fitted effect of over 50% in size
HPGD inh = qHTS Assay for Inhibitors of HPGD (15-Hydroxyprostaglandin Dehydrogenase); Potency, µM, without a hit: at the highest dose activity change, negative = inhibition, hits mostly inhibitors; purified HPGD, NADH fluorescence kinetic, PGE2 substrate; AID 894, 2007; actives 4.3% (n = 150,000); 15-hydroxyprostaglandin dehydrogenase [NAD(+)] (Homo sapiens), P15428; active = well fitted inhibition curve with a large enough effect, not every such curve was filed as active; inconclusive = small, poorly fitted or top-dose-only effect, or another doubt; inactive = no such curve, though single readings can be large or run the other way
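20 nM HPGD preincubated 15 min at room temperature with compound in 50 mM Tris-HCl pH 8, 0.01% Tween 20. Started with 1 mM NAD+ and 30 uM prostaglandin E2; NADH fluorescence (360/450 nm) read 5 times over 30-s intervals, last minus first.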
Tau fibril ThT = qHTS for Inhibitors of Tau Fibril Formation, Thioflavin T Binding | Microtubule-associated protein tau (Homo sapiens), P10636 | recombinant tau K18 P301L, heparin-induced fibrillization, ThT fluorescence | Potency, µM (doses to about 57.4 µM), inactives show at the top dose activity, negative = inhibition, usual class: inhibitors | actives 2.1% (n = 270,000) | AID 1460, 2008; note: nearly all actives have a fitted effect of over 55% in size
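ThT emission at 510 nm, taken 1 hr after adding 30 uM dye, quantifies aggregates formed when 20 uM heparin acts on human tau K18 P301L for 6 hr at 37 C.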
ALDH1A1 inh = qHTS Assay for Inhibitors of Aldehyde Dehydrogenase 1 (ALDH1A1); actives 7.3% (n = 220,000); Potency, µM (titrated, usually from 75.3 µM), for the others: at the top dose activity, negative = inhibition, usual class: inhibitors; AID 1030, 2008; Purified ALDH1A1, NADH fluorescence, propionaldehyde substrate; active = well fitted inhibition curve with a large enough effect, not every such curve was filed as active; inconclusive = small, poorly fitted or top-dose-only effect, or another doubt; inactive = no such curve, though single readings can be large or run the other way;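 note: plate controls were no enzyme wells and a reference inhibitor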
Target sequence (P00352 whole entry, looked up): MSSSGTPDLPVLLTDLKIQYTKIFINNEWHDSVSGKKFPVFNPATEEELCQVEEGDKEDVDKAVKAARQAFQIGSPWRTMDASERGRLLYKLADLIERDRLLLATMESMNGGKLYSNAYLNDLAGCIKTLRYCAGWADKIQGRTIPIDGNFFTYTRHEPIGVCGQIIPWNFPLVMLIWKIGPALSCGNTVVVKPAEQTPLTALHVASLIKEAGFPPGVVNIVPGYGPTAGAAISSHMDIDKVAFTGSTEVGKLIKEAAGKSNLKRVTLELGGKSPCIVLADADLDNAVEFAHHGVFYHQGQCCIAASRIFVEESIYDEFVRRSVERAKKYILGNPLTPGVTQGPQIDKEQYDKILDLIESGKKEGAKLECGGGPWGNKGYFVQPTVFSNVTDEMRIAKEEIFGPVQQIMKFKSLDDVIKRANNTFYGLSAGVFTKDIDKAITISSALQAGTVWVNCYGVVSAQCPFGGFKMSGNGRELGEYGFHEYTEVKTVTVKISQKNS
Tau fluor cs = Counterscreen qHTS for Inhibitors of Tau Fibril Formation, Fluorescence Polarization. tau K18 P301L Alexa594 fluorescence, heparin fibrillization. Potency, µM (doses to about 57.7 µM), without a hit: at the highest dose activity change, negative = decrease. actives 0.93% (n = 280,000). AID 1463, 2008; note: nearly all actives have a fitted effect of over 55% in size
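Human tau K18 P301L (15 uM unlabeled, 0.24 uM Alexa 594-labeled) in 100 mM sodium acetate pH 7 with 20 uM heparin, 6 hr at 37 C. ThT 30 uM added, 1 hr ambient; Alexa 594 FP and total fluorescence read at 555/632 nm.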
* hit, by the source's call; ! = not confirmed by another sample; [ ] = another dose, or the depositor's remark. Only some compounds are listed: those with a hit (about 9.5% of all), similar ones and a draw of the others. Unless noted, calls come from the whole dose curve; as a rule, active = well fitted curve in the direction sought with a large enough effect; inconclusive = small, poorly fitted or top-dose-only effect, or another doubt; inactive = no such curve, though single readings can be large; an effect the other way counts as inactive or inconclusive. Unless noted, % is set by controls: 0 for no effect and ±100 for the full control effect; potency is the fitted concentration of half-maximal effect.

For O=C1NC(=O)N(c2cccc(Cl)c2)C(=O)/C1=C\c1ccc(Sc2nc3ccccc3[nH]2)o1 the results were Tau fibril FP inconclusive, NPSR antag -44%, HPGD inh 7.9µM*, Tau fibril ThT 13µM*, ALDH1A1 inh 22µM* and Tau fluor cs inconclusive.
Screening O=C1/C(=C\c2cc3c(cc2Br)OCO3)N2CCC1CC2 returned Tau fibril FP 0%, NPSR antag 6%, HPGD inh inconclusive, Tau fibril ThT -6%, ALDH1A1 inh 3.2µM* and Tau fluor cs -10%.
For CCOC(=O)c1c(C)[nH]c(C)c1S(=O)(=O)N1CCC(C(=O)N2CCN(c3ccc(Cl)cc3)CC2)CC1 the results were Tau fibril FP inconclusive, Tau fibril ThT -6% and Tau fluor cs -24%.
CCCCn1c(O)c(C(CC)=Nc2ccc(OCC)cc2)c(=O)[nH]c1=O was read as Tau fibril FP -2%, NPSR antag -15%[46.1 µM], HPGD inh -15%, Tau fibril ThT inconclusive, ALDH1A1 inh 2% and Tau fluor cs -18%.
CC(C)N1CCN(c2ccc(O)cc2)CC1 was read as Tau fibril FP inconclusive, NPSR antag 3%, HPGD inh -14%, Tau fibril ThT 25µM*, ALDH1A1 inh inconclusive and Tau fluor cs -21%.
Screening COc1ccc(Cn2c(O)c(C=NCCN3CCOCC3)c(=O)[nH]c2=O)cc1 returned Tau fibril FP 4%, NPSR antag -8%[46.1 µM], Tau fibril ThT -7%, ALDH1A1 inh inconclusive and Tau fluor cs inconclusive.
`CCc1ccc(N2C(=O)NC(=O)/C(=C/c3cccn3CCOc3ccc(C)cc3)C2=O)cc1` gave Tau fibril FP -10%, NPSR antag -38%, HPGD inh -7%, Tau fibril ThT inconclusive, ALDH1A1 inh 7% and Tau fluor cs -14%.
For NCCc1c[nH]c2ccc(OCc3ccccc3)cc12 the results were Tau fibril FP 8%, NPSR antag 12%, Tau fibril ThT -19% and Tau fluor cs 13µM*[quencher].
For C/C1=C\[C@@H](C)C/C=C/[C@H]2[C@@H]3O[C@]3(C)[C@@H](C)[C@H]3[C@H](Cc4c[nH]c5ccccc45)NC(=O)[C@]32C(=O)/C=C/C(=O)[C@@H]1O the results were Tau fibril FP -19%, NPSR antag inconclusive, Tau fibril ThT 0.89µM*, ALDH1A1 inh -1% and Tau fluor cs inconclusive.
COc1ccc(CC2C(=O)N(C)C(=O)N(C)C2=O)c(OC)c1 was read as Tau fibril FP inconclusive, NPSR antag -3%[46.1 µM], HPGD inh -4%, Tau fibril ThT inconclusive, ALDH1A1 inh -16% and Tau fluor cs -20%.
For Oc1c(Cl)c(Cl)c(Cl)c(Cl)c1Cl the results were Tau fibril FP 6%, Tau fibril ThT inconclusive, ALDH1A1 inh 18µM*! and Tau fluor cs inconclusive.
For CCNC(C)(C)[C@@H](SS)c1ccc(Br)cc1 the results were HPGD inh 3.2µM* and ALDH1A1 inh inconclusive.
`O=C(CCN1CCOCC1)NCC(=O)Nc1ccc(Br)cc1C(=O)c1ccccc1` gave Tau fibril FP -7%, NPSR antag -5%[46.1 µM], HPGD inh -11%, Tau fibril ThT -3%, ALDH1A1 inh 5% and Tau fluor cs -5%.
CCN1C(=O)/C(=C/c2ccc(N(CC)CC)cc2OC)C(=O)NC1=S was read as Tau fibril FP -15%, NPSR antag -57%, Tau fibril ThT inconclusive, ALDH1A1 inh 10µM* and Tau fluor cs -18%.
`CCCc1nc2ccccc2c(=O)n1-c1cccc(OC)c1` gave Tau fibril FP -5%, NPSR antag -16%[46.1 µM], HPGD inh -3%, Tau fibril ThT -6%, ALDH1A1 inh 10% and Tau fluor cs -7%.
O=C1NC(=O)N(CCc2ccc(F)cc2)C(=O)/C1=C/c1ccco1 was read as Tau fibril FP inconclusive, NPSR antag -20%, Tau fibril ThT 10µM*, ALDH1A1 inh 2.5µM* and Tau fluor cs inconclusive.
`Clc1cncc(N2CCNCC2)n1` gave Tau fibril FP -13%, HPGD inh inconclusive, Tau fibril ThT 1%, ALDH1A1 inh 22% and Tau fluor cs -8%.
Screening CC1(C)C(=O)CC[C@]2(C)C3C(=O)C=C4[C@H]5C[C@@](C)(C(=O)O)CC[C@]5(C)CC[C@]4(C)[C@]3(C)CC[C@@H]12 (some centres undefined) returned Tau fibril FP 6%, NPSR antag 11%, Tau fibril ThT inconclusive and Tau fluor cs 3%.
Screening CN1CCC(O)(c2ccccc2)C(C(=O)c2ccccc2)C1 (centres undefined) returned Tau fibril FP 12%, NPSR antag -1%[46.1 µM], HPGD inh -4%, Tau fibril ThT inconclusive, ALDH1A1 inh 0.14µM* and Tau fluor cs 0%.
Screening COc1cccc(N2C(=O)NC(=O)C3(Cc4cc(C)ccc4N(C)C3)C2=O)c1 (centres undefined) returned Tau fibril FP 1%, NPSR antag 1%[46.1 µM], HPGD inh -22%, Tau fibril ThT inconclusive, ALDH1A1 inh 20µM* and Tau fluor cs -3%.
`CC(C)[C@@]1(NC(=O)[C@@H]2C[C@@H]3c4cccc5[nH]cc(c45)C[C@H]3N(C)C2)O[C@@]2(O)C3CCCN3C(=O)[C@H](Cc3ccccc3)N2C1=O` (some centres undefined) gave Tau fibril FP inconclusive, NPSR antag inconclusive, HPGD inh -22%, Tau fibril ThT inconclusive, ALDH1A1 inh -10% and Tau fluor cs 7.1µM*[quencher].
`CSc1ncc(C(=O)Nc2ccc(Cl)cc2C(=O)c2ccccc2)c(C)n1` gave Tau fibril FP 1%, Tau fibril ThT -13% and Tau fluor cs -25%.
For CCN(CC)C(=O)N[C@@H]1C[C@H]2c3cccc4[nH]cc(c34)C[C@@H]2N(C)C1 the results were HPGD inh -6% and ALDH1A1 inh 13%[20.9 µM].
CC/C=C\C/C=C\C/C=C\C/C=C\C/C=C\CCCC(=O)NCCO was read as Tau fibril FP 8%, HPGD inh -7%, Tau fibril ThT -5%, ALDH1A1 inh 0% and Tau fluor cs -9%.
`O=C(c1ccc2nc(-c3ccco3)c(-c3ccco3)nc2c1)N1CCC2(CC1)OCCO2` gave Tau fibril FP 20µM*, NPSR antag -21%[46.1 µM], HPGD inh inconclusive, Tau fibril ThT 8.9µM*, ALDH1A1 inh inconclusive and Tau fluor cs inconclusive.
For C=C(CO)CC1CC(O)[C@]2(C)OC3CC4OC5C[C@]6(C)O[C@]7(C)CCC8OC9C[C@]%10(C)OC%11C(C)=CC(=O)OC%11CC%10OC9C[C@@H](C)C8OC7CC6O[C@]5(C)C/C=C\C4OC3CC2O1 (some centres undefined) the results were Tau fibril FP 10%, NPSR antag inconclusive, Tau fibril ThT -13%, ALDH1A1 inh 1.4µM* and Tau fluor cs 8%.
For C[C@H]1CCCC(=O)CCC/C=C/c2cc(O)cc(O)c2C(=O)O1 the results were Tau fibril FP -10%, NPSR antag -20%[46.1 µM], HPGD inh 14µM*!, Tau fibril ThT -8%, ALDH1A1 inh 14µM* and Tau fluor cs -21%.
Cn1c(O)c(/C=C2\N=c3ccccc3=C2CCNC(=S)NC2CC2)c(=O)n(C)c1=O was read as Tau fibril FP inconclusive, NPSR antag -10%, Tau fibril ThT 11µM* and Tau fluor cs -19%.
